# Laboratory results taken from PubChem BioAssay AID651791 (National Center for Advancing Translational Sciences (NCATS), 2012).
# Inconclusive results are not listed. The source made the active and inactive calls. Calls come from the whole dose curve; as a rule, active = well fitted inhibition curve with a large enough effect; inconclusive = small, poorly fitted or top-dose-only effect; inactive = no such curve, though single readings can be large or run the other way.
# Test: InCell qHTS Assay for Inhibitors of the mTORC1 Signaling Pathway in MEF (Tsc2-/-, p53-/-) Cells: Hit Validation;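 note: phospho-S6 Ser235/236 signal normalized to propidium iodide cell count per well; nearly all actives have a fitted effect of over 75% in size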
# Details: phospho-rpS6 immunofluorescence, 24 h; activity change, negative = inhibition: at 38.3 µM (top of the series)
# Potency is the fitted concentration of half-maximal effect.
SMILES,"activity change, negative = inhibition",Potency
COCCCNC(=O)c1cc2c(=O)oc3ccc(C)cc3c2s1,-100%,–
CCOc1ccc(N(CC(=O)Nc2ccccc2CC)S(=O)(=O)c2c(C)noc2C)cc1,-100%,–
CCCSc1oc(-c2ccco2)nc1S(=O)(=O)c1ccc(Br)cc1,-100%,–
COc1ccc(OC)c(Nc2c3c(nc4ccccc24)CCC3)c1,-25.7%,–
COc1ccc(CN2CCN(c3ncnc4sc5c(c34)CCCC5)CC2)cc1F,-100%,–
CCOc1ccc(C(=O)NCCc2sc(-c3ccc(C)cc3)nc2C)cc1,-100%,–
CCS(=O)(=O)c1ncc(Cl)c(C(=O)NCc2ccc(OC)cc2)n1,–,4.65 µM (active)
Cc1cccc(NC(c2cccc(Cl)c2)c2ccc3cccnc3c2O)n1 (configuration not stated),-100%,–
Cc1cccc(-c2nc3c(cnn3-c3ccccc3)c(=O)n2-c2ccc(Br)cc2)c1,-100%,–
CCCN1C(=O)C(Cc2nc3ccccc3c(=O)n2CC)c2ccccc21 (configuration not stated),-100%,–
COc1ccc(NC(=O)c2ccco2)cc1NC(=O)COc1ccccc1Cl,-100%,–
O=C(NCc1ccccc1Cl)C(=O)NCC(c1cccs1)S(=O)(=O)c1cccs1 (configuration not stated),-100%,–
Cc1ccc2nc(/C(C#N)=C/c3ccc(-c4ccc(F)cc4F)o3)[nH]c2c1,-100%,–
CCOC(=O)c1sc2ccccc2c1S(=O)(=O)Nc1ccc(CC)cc1,-100%,–
CCOC(=O)N1CCN(Cc2nc3cc(NC(=O)c4ccc([N+](=O)[O-])cc4)ccc3n2C(C)C)CC1,-100%,–
CCc1ccc(CN(Cc2ccco2)C(=O)c2cc(-c3ccc(C)c(F)c3)on2)cc1,-100%,–
COc1ccc(C2CC(=O)c3c([nH]c(C(=O)OC4CCCCCC4)c3C)C2)cc1OC (configuration not stated),-100%,–
COc1cc2nc(Nc3ccc(C)c(C)c3)nc(N)c2cc1OC,-100%,–
O=C(Cn1cc(SCc2ccccc2)c2ccccc21)N1CCCCCC1,-100%,–

SMILES,"activity change, negative = inhibition",Potency
CCn1c(=O)sc2cc(NS(=O)(=O)c3ccc(F)c(C)c3)ccc21,-100%,–
COc1ccc(/C=C/C(=O)Nc2ccc3nc(N4CCC(C)CC4)cc(C)c3c2)cc1OC,-100%,–
CCS(=O)(=O)c1ncc(Cl)c(C(=O)NCc2ccccc2)n1,–,10.4 µM (active)
COc1ccc(-n2ncc3c(NCCCOC(C)C)ncnc32)cc1,-100%,–
COC(=O)c1ccc(Nc2nnc(-c3ccc(C)c(S(=O)(=O)N4CCN(C)CC4)c3)c3ccccc23)cc1,-100%,–
C=CCc1c(C)nc2nc(SCC(=O)Nc3ccc(C)c(C)c3)nn2c1C,–,9.27 µM (active)
COc1cc(C(=O)CC2(O)C(=O)N(Cc3ccccc3Cl)c3ccccc32)cc(OC)c1OC (configuration not stated),-3.93%,–
Cc1ccccc1NC(=O)Cn1cc(C(=O)c2cccs2)c2ccccc21,-100%,–
CCN1CCOC(=O)C1CC(=O)Nc1cc(C)ccc1OC (configuration not stated),–,13.1 µM (active)
Cc1ccc(O)c(C(CC(=O)NCC2(c3ccccc3)CCCC2)c2ccccc2)c1 (configuration not stated),-100%,–
CCOc1ccc(S(=O)(=O)NCCc2sc(-c3ccc(C)cc3)nc2C)cc1,-100%,–
CCC1=Nc2cc(C(=O)NC3CCCC3)ccc2Sc2ccc(Cl)cc21,-100%,–
COc1cc(OC)c(NS(=O)(=O)c2ccc3c(c2)CCCN3C(C)=O)cc1Cl,-100%,–
O=C(NCCN1CCN(c2cccc(Cl)c2)CC1)Nc1ccccc1C(F)(F)F,-100%,–
Cc1nc2nncn2c(NCc2ccc(F)cc2)c1C,-100%,–
CN(C(=O)CSc1nc2ccc(NC(=O)COc3ccc(F)cc3)cc2s1)c1ccccc1,-100%,–
CC(C)N(C(=O)CSc1nc2ccc(Cl)cc2[nH]1)c1ccccc1,-100%,–
COc1cccc(-c2nc(SCC(=O)NCC3CCCO3)c(-c3ccc(F)cc3)[nH]2)c1 (configuration not stated),-100%,–
